# Laboratory results: PubChem BioAssay (NCATS)
# Inconclusive results are not listed. Where a call stands in place of a potency, no number is given. Active and inactive are the calls of the source. The call rests on the fitted dose curve; in most records, active means well fitted inhibition curve with a large enough effect; inconclusive means small, poorly fitted or top-dose-only effect; inactive means no such curve, though single readings can be large or run the other way.
# Legend:
# [1] = system: Zika virus NS2B-NS3 protease (unlinked complex); assay: Primary screen GU Rhodamine qHTS for Zika virus inhibitors: Unlinked NS2B-NS3 protease assay (AID 1347159); settings: Recombinant ZIKV NS2B-NS3 protease, Rhodamine110 substrate fluorescence; series mostly up to 107 µM; further: nearly all actives have a fitted effect of over 60% in size
# How it was run: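 Compounds, tested up to 114 microM, were incubated for 15 minutes with 25 nM unlinked NS2B-NS3 protease at pH 8.0. Cleavage of 1.5 microM Rhodamine110 substrate was then followed by fluorescence for 15 minutes.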
# [2] = system: Zika virus NS2B-NS3 protease (linked construct); assay: Primary screen NINDS Rhodamine qHTS for Zika virus inhibitors (AID 1347160); settings: purified NS2B-NS3 protease, Rhodamine110 substrate fluorescence; series mostly up to 57.1 µM; further: nearly all actives have a fitted effect of over 55% in size
# How it was run: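 Percent inhibition, normalized to uninhibited and enzyme-free controls, is fitted to a 4-parameter Hill equation. Fluorescence change comes from a 15-min cleavage of 1.5 microM bis-peptide Rhodamine110 substrate by 25 nM linked NS2B-NS3 at room temperature.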
Compound,Potency [1],Potency [2]
COc1ccc(-c2csc(NC(=O)[C@H]3CCCCN3S(=O)(=O)c3ccc(C)cc3)n2)cc1,inactive,inactive
COc1ccccc1OCCNCC(O)CCOc1cccc2[nH]c3ccccc3c12 (stereo unspecified),inactive,inactive
COC(C)(C)CCn1nc(Nc2c(C)cccc2C)c2cnc(Nc3ccc(OCCN4CCCC4)c(F)c3)nc21,inactive,inactive
C=C(C)C(=O)OC1CC(CO)CCC/C(CO)=C/C2OC(=O)C(=C)C21 (stereo unspecified),inactive,inactive
O=C(NCC1CCN(Cc2cccc(Cl)c2)CC1)[C@@H]1CCCN(c2ncnc3c2nc2n3CCCC2)C1,inactive,inactive
Cc1cc(F)c(C(=O)Nc2cccc(-c3nncn3C(C)C)n2)cc1-n1cnc(C2CC2)c1,inactive,inactive
CN(C)C(=O)C(=O)c1cn(C)c2cc(Cl)c(C(=O)N3CCC(Cc4ccc(F)cc4)CC3)cc12,inactive,inactive
CCN(Cc1cc(Nc2nc(C)cn3c(-c4cn[nH]c4)cnc23)sn1)C(C)(C)CO,inactive,inactive
C=C1C(=O)OC2/C=C(\COC(C)=O)CC/C=C(\C=O)CC(OC(=O)C(C)CC)C12 (stereo unspecified),inactive,inactive
COc1ccc(CNc2nc(N(CCO)CCO)nc3c2ncn3C(C)C)cc1,inactive,inactive
COc1cc(O)c2c(c1)C1OC1C[C@H](O)[C@H](O)C(=O)/C=C\C[C@H](C)OC2=O (stereo partly specified),inactive,inactive
COc1ccc(N(C(=O)Nc2c(C)cccc2C)c2cc(Nc3ccc(N4CCN(C)CC4)cc3)ncn2)c(OC)c1,inactive,inactive
COC(CCc1ccc(O)cc1)CC(=O)CCc1ccc(O)cc1 (stereo unspecified),inactive,inactive
